# According to the supplement of paper PMC10849652:
# About 7,900 targets were measured; listed, in parts, are those with a hit and a random draw of the rest. About 0.6% of all pairs of compound and target were hits. Values without a mark were called inactive.
# Compound: CNCc1ccc(-c2[nH]c3cc(F)cc4c3c2CCNC4=O)cc1 [rucaparib]
# Assay: log2 fold change, soluble protein after heating vs DMSO (PISA); higher = thermal stabilisation; K562 cells, 10 uM, 30 min; active = over 0.2 and 3.5 SD of the protein, either way, in both replicates (recomputed)
# Method in brief: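 K562 cells (2×10^6 cells/mL) were treated with 10 μM compound for 30 min, and aliquots were heated for 3 min over 48°C-58°C. Pooled aliquots were extracted in PBS with 0.5% NP-40 at 4°C, and the supernatant after 21,000xg for 90 min was measured by TMTpro 16plex LC-MS/MS with channel sums equalised. Reported thermal stability, relative to control samples and from duplicates, is a log2 fold change.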
# Chain of UniProt Q13596 (Q13596 whole entry, looked up): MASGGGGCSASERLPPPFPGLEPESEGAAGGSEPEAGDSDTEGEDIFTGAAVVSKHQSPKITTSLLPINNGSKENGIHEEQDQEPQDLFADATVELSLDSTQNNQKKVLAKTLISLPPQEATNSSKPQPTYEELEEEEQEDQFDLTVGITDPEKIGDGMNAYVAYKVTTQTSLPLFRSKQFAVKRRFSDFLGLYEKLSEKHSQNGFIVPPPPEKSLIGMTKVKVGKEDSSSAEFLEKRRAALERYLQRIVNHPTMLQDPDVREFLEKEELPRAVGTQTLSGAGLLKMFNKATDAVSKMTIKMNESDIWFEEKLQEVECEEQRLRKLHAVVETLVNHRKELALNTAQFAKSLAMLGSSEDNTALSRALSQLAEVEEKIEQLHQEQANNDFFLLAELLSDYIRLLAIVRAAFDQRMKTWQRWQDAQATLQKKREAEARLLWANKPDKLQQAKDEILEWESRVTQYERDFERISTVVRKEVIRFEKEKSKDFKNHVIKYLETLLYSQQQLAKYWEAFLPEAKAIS
# Chain of UniProt Q92844 (Q92844 whole entry, looked up): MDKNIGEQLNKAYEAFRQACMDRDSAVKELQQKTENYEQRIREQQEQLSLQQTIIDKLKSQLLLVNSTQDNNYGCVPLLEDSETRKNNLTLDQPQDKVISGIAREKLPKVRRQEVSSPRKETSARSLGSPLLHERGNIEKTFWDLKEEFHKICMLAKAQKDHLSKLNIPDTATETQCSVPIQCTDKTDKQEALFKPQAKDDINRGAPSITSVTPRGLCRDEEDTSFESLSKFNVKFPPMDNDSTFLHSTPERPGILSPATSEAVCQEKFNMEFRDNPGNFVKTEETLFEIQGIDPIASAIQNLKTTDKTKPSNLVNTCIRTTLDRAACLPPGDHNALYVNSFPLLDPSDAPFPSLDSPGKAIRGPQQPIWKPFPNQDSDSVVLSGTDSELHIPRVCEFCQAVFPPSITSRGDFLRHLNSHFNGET
# Chain of UniProt Q8NEF9 (Q8NEF9 whole entry, looked up): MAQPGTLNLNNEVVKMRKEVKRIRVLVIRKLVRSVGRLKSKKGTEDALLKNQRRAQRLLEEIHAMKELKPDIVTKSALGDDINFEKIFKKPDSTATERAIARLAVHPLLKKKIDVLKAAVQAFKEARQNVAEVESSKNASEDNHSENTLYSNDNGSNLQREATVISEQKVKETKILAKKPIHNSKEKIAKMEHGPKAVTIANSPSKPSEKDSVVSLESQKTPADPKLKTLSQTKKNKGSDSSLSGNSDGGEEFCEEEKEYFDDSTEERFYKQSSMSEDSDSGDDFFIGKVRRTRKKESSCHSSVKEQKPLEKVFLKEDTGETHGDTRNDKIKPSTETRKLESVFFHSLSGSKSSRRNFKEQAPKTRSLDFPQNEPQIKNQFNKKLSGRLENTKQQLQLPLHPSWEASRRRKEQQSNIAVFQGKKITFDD
# Chain of UniProt Q5VWP2 (Q5VWP2 whole entry, looked up): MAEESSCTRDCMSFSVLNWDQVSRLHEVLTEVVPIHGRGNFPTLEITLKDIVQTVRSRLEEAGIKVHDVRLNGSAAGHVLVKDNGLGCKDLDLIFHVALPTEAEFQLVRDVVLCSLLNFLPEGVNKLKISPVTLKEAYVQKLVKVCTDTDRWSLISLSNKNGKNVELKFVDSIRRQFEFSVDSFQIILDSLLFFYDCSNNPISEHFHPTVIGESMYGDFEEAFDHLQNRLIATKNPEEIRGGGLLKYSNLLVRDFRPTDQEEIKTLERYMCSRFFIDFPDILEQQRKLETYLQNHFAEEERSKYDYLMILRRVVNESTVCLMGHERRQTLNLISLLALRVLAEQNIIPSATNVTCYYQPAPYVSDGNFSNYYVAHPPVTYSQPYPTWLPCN
# Chain of UniProt O95359 (O95359 whole entry, looked up): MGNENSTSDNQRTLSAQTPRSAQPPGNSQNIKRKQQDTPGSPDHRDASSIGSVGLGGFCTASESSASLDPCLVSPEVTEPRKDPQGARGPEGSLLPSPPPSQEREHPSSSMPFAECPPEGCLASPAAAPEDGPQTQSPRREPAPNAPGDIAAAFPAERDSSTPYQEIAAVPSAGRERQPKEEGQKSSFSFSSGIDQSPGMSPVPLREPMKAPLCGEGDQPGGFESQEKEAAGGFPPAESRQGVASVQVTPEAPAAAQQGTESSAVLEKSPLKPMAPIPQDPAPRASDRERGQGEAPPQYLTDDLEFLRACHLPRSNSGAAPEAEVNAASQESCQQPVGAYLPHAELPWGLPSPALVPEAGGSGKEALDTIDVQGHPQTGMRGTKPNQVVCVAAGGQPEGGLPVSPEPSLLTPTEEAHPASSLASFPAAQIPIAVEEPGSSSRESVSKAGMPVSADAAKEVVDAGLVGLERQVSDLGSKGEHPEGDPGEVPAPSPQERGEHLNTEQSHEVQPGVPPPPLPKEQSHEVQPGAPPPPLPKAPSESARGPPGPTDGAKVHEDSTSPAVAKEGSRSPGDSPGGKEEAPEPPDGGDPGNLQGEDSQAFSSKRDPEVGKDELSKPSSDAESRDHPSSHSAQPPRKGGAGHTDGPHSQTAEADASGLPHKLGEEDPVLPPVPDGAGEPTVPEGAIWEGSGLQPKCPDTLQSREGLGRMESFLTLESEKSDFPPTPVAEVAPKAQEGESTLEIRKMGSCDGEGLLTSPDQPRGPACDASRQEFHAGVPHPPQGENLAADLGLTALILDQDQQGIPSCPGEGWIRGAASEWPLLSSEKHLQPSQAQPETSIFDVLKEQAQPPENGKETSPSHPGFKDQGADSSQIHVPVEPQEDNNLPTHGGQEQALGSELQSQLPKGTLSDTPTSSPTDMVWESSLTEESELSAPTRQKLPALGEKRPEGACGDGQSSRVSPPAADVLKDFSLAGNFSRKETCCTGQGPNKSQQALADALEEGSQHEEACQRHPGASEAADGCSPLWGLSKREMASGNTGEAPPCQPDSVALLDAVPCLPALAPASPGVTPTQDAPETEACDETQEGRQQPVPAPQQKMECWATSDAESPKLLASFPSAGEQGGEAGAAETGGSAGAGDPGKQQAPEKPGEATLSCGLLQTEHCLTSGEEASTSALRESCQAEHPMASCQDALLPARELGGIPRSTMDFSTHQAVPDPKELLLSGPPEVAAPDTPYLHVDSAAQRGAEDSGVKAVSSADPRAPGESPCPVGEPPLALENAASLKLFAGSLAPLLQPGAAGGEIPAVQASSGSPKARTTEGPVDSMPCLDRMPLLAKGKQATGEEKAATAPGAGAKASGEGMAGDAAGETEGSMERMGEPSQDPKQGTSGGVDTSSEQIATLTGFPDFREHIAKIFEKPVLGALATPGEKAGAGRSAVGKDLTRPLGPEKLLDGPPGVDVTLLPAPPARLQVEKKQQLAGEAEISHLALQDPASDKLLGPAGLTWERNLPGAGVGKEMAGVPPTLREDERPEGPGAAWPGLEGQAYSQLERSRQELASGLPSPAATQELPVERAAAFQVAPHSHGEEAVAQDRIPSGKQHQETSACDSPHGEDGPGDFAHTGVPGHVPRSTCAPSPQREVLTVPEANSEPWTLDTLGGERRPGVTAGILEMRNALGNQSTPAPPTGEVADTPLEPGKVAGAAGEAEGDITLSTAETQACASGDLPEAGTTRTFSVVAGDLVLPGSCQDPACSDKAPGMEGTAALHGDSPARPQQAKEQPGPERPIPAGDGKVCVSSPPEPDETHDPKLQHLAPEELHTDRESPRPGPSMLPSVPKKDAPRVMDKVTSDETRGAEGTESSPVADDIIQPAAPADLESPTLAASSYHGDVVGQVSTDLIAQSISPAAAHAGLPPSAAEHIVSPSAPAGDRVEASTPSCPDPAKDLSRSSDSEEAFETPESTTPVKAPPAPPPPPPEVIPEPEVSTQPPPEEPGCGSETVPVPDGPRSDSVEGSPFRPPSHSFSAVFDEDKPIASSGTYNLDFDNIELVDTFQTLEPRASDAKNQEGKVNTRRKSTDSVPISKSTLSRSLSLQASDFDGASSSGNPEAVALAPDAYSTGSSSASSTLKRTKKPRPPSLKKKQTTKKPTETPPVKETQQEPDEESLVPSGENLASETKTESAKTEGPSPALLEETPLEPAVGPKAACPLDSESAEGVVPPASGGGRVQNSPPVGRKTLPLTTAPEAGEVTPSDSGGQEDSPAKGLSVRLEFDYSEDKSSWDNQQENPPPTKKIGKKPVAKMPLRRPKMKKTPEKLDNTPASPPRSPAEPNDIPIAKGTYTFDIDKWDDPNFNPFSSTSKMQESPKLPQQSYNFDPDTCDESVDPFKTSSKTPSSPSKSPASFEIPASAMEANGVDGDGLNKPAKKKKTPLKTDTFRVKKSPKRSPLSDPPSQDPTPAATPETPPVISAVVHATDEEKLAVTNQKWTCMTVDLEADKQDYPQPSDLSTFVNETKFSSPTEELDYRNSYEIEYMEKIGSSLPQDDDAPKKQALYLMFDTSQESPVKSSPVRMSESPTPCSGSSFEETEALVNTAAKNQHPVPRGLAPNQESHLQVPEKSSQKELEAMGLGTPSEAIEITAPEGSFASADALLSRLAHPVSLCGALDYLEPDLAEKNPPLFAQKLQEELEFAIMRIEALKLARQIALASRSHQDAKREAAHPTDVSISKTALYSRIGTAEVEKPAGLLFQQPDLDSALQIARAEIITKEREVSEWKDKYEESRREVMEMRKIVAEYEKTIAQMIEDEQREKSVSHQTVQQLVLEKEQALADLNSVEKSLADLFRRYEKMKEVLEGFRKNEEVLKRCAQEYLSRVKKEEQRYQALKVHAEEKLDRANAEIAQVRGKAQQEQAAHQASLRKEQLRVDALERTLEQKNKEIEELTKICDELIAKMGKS
# Chain of UniProt Q969X1 (Q969X1 whole entry, looked up): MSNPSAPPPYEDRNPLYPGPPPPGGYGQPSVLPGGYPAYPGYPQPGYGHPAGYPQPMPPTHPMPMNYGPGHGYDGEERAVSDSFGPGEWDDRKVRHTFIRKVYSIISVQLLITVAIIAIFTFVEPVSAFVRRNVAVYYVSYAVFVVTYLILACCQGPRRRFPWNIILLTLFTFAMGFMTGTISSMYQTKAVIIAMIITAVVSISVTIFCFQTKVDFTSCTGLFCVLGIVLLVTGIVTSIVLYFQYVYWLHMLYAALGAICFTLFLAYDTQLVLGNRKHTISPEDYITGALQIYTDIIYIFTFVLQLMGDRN
row,Target,log2 fold change
1,SLC44A2 isoform 2 (UniProt Q8IWA5),-0.044
2,STK38L (UniProt Q9Y2H1),-0.052
3,SLC35F6 (UniProt Q8N357),-0.004
4,SRSF6 (UniProt Q13247),0.227
5,TATDN2 (UniProt Q93075),-0.175
6,TENT5C (UniProt Q5VWP2),0.171
7,TMBIM1 (UniProt Q969X1),-0.009
8,SNRNP40 (UniProt Q96DI7),0.012
9,SPART (UniProt Q8N0X7),-0.02
10,SRSF4 (UniProt Q08170),0.165
11,SMDT1 (UniProt Q9H4I9),0.057
12,SNX1 (UniProt Q13596),-0.023
13,THADA (UniProt Q6YHU6),-0.017
14,SMARCB1 (UniProt Q12824),0.809 (active)
15,TACC2 (UniProt O95359),-0.045
16,SRFBP1 (UniProt Q8NEF9),0.446 (active)
17,SYNE1 (UniProt Q8NF91),-0.039
18,SNX15 (UniProt Q9NRS6),-0.063

row,Target,log2 fold change
1,SRCAP (UniProt Q6ZRS2),-0.058
2,THYN1 (UniProt Q9P016),0.029
3,SURF2 (UniProt Q15527),-0.055
4,TANGO6 (UniProt Q9C0B7),0.586
5,SPCS2 (UniProt Q15005),-0.062
6,STAM2 (UniProt O75886),-0.035
7,SP100 isoform 4 (UniProt P23497),-0.065
8,TM7SF3 (UniProt Q9NS93),-0.077
9,TIMM10B (UniProt Q9Y5J6),0.017
10,TLK1 (UniProt Q9UKI8),-0.029
11,SLC30A7 (UniProt Q8NEW0),0.02
12,SLC35B1 isoform 2 (UniProt P78383),-0.051
13,STX7 (UniProt O15400),0.028
14,TARS2 (UniProt Q9BW92),0.009
15,SUPT5H (UniProt O00267),-0.062
16,SMIM20 isoform 2 (UniProt Q8N5G0),-0.088
17,TANK (UniProt Q92844),-0.016
